# Source: PubChem BioAssay
# Unmarked numbers belong to inactive results. Activity calls are given as the source filed them. No stated cut-off is given here; in the data, active means fold change permeability below about 0.7 or above about 1.3; inactive means in between.
# Test: compounds altering in vitro BBB leakiness – cell-based, FITC-avidin fluorescence, HTS, primary screen (AID 1963498); further: test concentration not given here
# Conditions: brain endothelial barrier, actives lie on both sides
row,SMILES,fold change permeability
1,O=P(O)(O)C(Cl)(Cl)P(=O)(O)O,1.1
2,N=C1CCCN1Cc1[nH]c(=O)[nH]c(=O)c1Cl,1.6 (active)
3,CN1CCN(C2=Nc3ccccc3Oc3ccc(Cl)cc32)CC1,1.3 (active)
4,Cc1ccc(/C=N\NC(=O)c2n[nH]c3c2CCCC3)cc1,1.1
5,CNC(=O)Nc1cc(Oc2cncc(OC)c2)c(C2CCCOC2)cn1 (centres undefined),1.1
6,Cc1ccc(C(=O)N(CCCN)C(c2oc3cc(Cl)ccc3c(=O)c2Cc2ccccc2)C(C)C)cc1 (centres undefined),1.6 (active)
7,COc1ccccc1OCC(O)CN1CCN(CC(=O)Nc2c(C)cccc2C)CC1 (centres undefined),0.8
8,COc1cc(C(C)=O)ccc1OCCCN1CCC(c2noc3cc(F)ccc23)CC1,1.3 (active)
9,c1ccc(CN2CCC3(CCCc4ccccc43)CC2)cc1,1.6 (active)
10,COc1cc(-c2cc(-c3ccc(N4CCNCC4)cc3)cnc2C)cc(OC)c1OC,1.2
11,NS(=O)(=O)c1cc2c(cc1Cl)NC(C1CC3C=CC1C3)NS2(=O)=O (centres undefined),1.3 (active)
12,CCc1cccc2c3c([nH]c12)C(CC)(CC(=O)O)OCC3 (centres undefined),1.3 (active)
13,OC[C@H]1NC[C@@H](O)[C@@H]1O,1
14,CC(C)(O)[C@@H]1CC[C@](C)([C@H]2[C@@H](O)C[C@@]3(C)[C@@H]4C[C@H](O)[C@H]5C(C)(C)[C@@H](O)CC[C@@]56C[C@@]46CC[C@]23C)O1,1
15,CN(C)C(=O)Nc1cccc(-c2ccc(N(C)C)cc2)c1,1.1
16,C[C@@]12C(=O)OC(=O)[C@]1(C)[C@H]1CC[C@@H]2O1,1.1
17,NC(=Nc1ccccc1)NC(=O)c1nc(Cl)c(N)nc1N,1.2
18,O=C(/C=C/c1ccc(O)cc1)c1ccc(O)cc1O,1.2
19,S=C(Nc1ccccc1)Nc1nccs1,1.3 (active)
20,C=Cc1c(C)c2cc3[nH]c(cc4nc(cc5nc(cc1[nH]2)C(C)=C5CCC(=O)O)C(CCC(=O)O)=C4C)c(C)c3C=C,1

row,SMILES,fold change permeability
1,O=C(CCc1ccc(O)cc1)c1c(O)cc(O)cc1O,1
2,CC(=O)CCCCn1c(=O)c2c(ncn2C)n(C)c1=O,1
3,O=C1N/C(=N/S(=O)(=O)c2cccc3ccccc23)S/C1=C\c1ccc(Br)cc1,1.3 (active)
4,Cc1cc(C)cc(NC(=O)CN(c2cc([N+](=O)[O-])ccc2C)S(C)(=O)=O)c1,1.5 (active)
5,CCCc1c(OCCCOc2ccc(OCC(=O)O)cc2)ccc(C(C)=O)c1O,1.3 (active)
6,CC(N)(Cc1ccc(O)c(O)c1)C(=O)O (centres undefined),0.9
7,COc1cc2c(cc1O)CC[C@@H]1[C@@H]2CC[C@]2(C)[C@@H](O)CC[C@@H]12,1.3 (active)
8,CCOC(=O)[C@@H](N)CCC(=O)N[C@@H](CSCc1ccccc1)C(=O)N[C@@H](C(=O)OCC)c1ccccc1,1.3 (active)
9,CC[N+](CC)(CC)CC(=O)Nc1c(C)cccc1C,1.5 (active)
10,O=C(Nc1cc(C(F)(F)F)cc(C(F)(F)F)c1)Nc1c(Br)cc(Br)cc1-c1nn[nH]n1,0.9
11,O[Si](CCCN1CCCCC1)(c1ccc(F)cc1)C1CCCCC1 (centres undefined),1.4 (active)
12,C[C@@H](N)C1CCC(C(=O)Nc2ccncc2)CC1 (some centres undefined),1.2
13,CCCN1C[C@H](CSC)C[C@@H]2c3cccc4[nH]cc(c34)C[C@H]21,1.1
14,NC1(C(=O)O)CCc2cc(C(=O)O)ccc21 (centres undefined),1.1
15,COC(=O)C1=C(C)NC(C)=C(C(=O)OC(C)(C)CN(C)CCC(c2ccccc2)c2ccccc2)C1c1cccc([N+](=O)[O-])c1 (centres undefined),1.1
16,Nc1nc(N)c2nc(CNc3ccc(C(=O)N[C@@H](CCC(=O)O)C(=O)O)cc3)cnc2n1,0.9
17,CN(C)CCC(c1ccccc1)c1ccccn1 (centres undefined),1
18,O=C1CCc2cc(OCCCCc3nnnn3C3CCCCC3)ccc2N1,0.9
19,C[C@@H](O[C@H]1OCCN(Cc2n[nH]c(=O)[nH]2)[C@H]1c1ccc(F)cc1)c1cc(C(F)(F)F)cc(C(F)(F)F)c1,1.4 (active)
